# Screening results from PubChem BioAssay.
# Shown are actives, neighbours in structure and some others; about 2.7% of the full set was active somewhere.
# MITF TRPM1 inh = reduces MITF-dependent TRPM1 promoter luciferase signal; inhibition, % at 12.5 µM; hit rate 0.83% among 330,000; SK-MEL-5 TRPM1 promoter luciferase, 24 h;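 active = mean inhibition across replicates of 60% or more, whatever share of single replicates reaches that level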
# CF NFkB inh = cystic fibrosis NF-kB activation inhibition. KKLEB NF-kB-GFP reporter, PAF-induced, GFP fluorescence overnight. inhibition, % at 5 µM. hit rate 0.86% among 360,000;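 active = at least 50% inhibition at 5 µM, scaled per plate between neutral and stimulator controls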;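 also: PAF is a Pseudomonas aeruginosa culture filtrate used as stimulus; plate controls were PAF-stimulated DMSO wells for no effect and unstimulated DMSO wells for full effect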
# HIF-2a block = blocks HIF-2a reporter activity; 786-0 RCC cells HIF-2a reporter, luciferase luminescence, overnight; hit rate 0.72% among 360,000; inhibition, % at 18.8 µM; AID 624352;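 active = inhibition of the luminescence signal of 40% or more relative to plate controls, in a single-dose primary screen at 18.75 µM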
# KKLEB cytotox = CF airway cell cytotoxicity counter-screen | KKLEB CF airway cells viability, ATPlite luminescence, overnight; stronger effect = lower value; cells stimulated with P. aeruginosa culture filtrate | activity change (cytotoxicity), % at 5 µM | hit rate 0.36% among 360,000;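 active = corrected activity change at or below -50% at 5 µM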
# Peg3 promoter = reduces Peg3 promoter-driven luciferase expression in HeLa; inhibition, % at 20 µM; HeLa PEG-Prom luciferase reporter, luminescence, overnight; AID 588405; hit rate 1.7% among 360,000;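 active = inhibition of at least 50% at 20 µM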
# Shn3 inh set2 = inhibitors of Schnurri-3 3'UTR reporter in osteoblasts; hit rate 0.52% among 360,000; Clone20 osteoblast Shn3 3'UTR firefly luciferase, 24 h; inhibition, % at 12.5 µM;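 active = mean inhibition of at least 75% with every replicate also reaching 75%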;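 also: 0% = median of neutral control wells and 100% = pilot-screen positive control compound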
# * = called active by the depositor; ? = inconclusive; . = no result shown.
SMILES,MITF TRPM1 inh,CF NFkB inh,HIF-2a block,KKLEB cytotox,Peg3 promoter,Shn3 inh set2
CC(=O)N1CCc2cc(S(=O)(=O)NC(CC(C)C)C(=O)N3CCCC3)ccc21 (configuration not stated),9,17,4,-28,1,-7
O=C1COc2ccccc2N1Cc1c(F)cccc1Cl,9,6,6,-16,5,-9
CCOc1cc(/C=N\NC(=O)c2ccc(NC(=O)C(C)(C)C)cc2)ccc1OC(=O)c1ccc(C)cc1,17,26,10,-18,27,15
O=S(=O)(Oc1ccccc1)c1ccc(Cl)c(Cl)c1,-15,-23,-63,2,-16,-7
CC1(C)C[C@H](O)[C@]2(CO)CC[C@]3(C)C(=CCC4[C@@]5(C)CC[C@H](O)C(C)(C)C5CC[C@]43C)[C@@H]2C1 (some centres not stated),.,19,8,-6,9,-2
COc1ccc(-c2[nH]ncc2/C=C(/C#N)C(=O)NC2CCCCCC2)cc1,-3,29,19,-15,50*,23
O=C(CSc1nc2[nH]ncc2c(=O)n1-c1ccccc1)NCCc1ccccc1,3,-4,8,3,1,18
C/C(=N\NC(=O)COc1ccccc1-c1ccccc1)c1ccc(O)cc1O,13,-17,21,2,41,92*
O=C1NC[C@@H](CCCCN2CCN(CCc3ccccc3)C(=O)C2=O)N(CCC2CCCCC2)C1=O,.,.,-5,.,.,.
COc1ccc([C@H]2CC(=O)C=C(c3ccc(C(=O)O)cc3)C2)cc1OC,-6,5,15,-7,5,-2
OC(CNCc1ccco1)Cn1c2ccc(Br)cc2c2cc(Br)ccc21 (configuration not stated),3,17,-19,-28,98*,18
COc1ccc(C2CC(c3ccccc3)=NN2C(=O)COC(=O)c2ccc(Cl)nc2)cc1 (configuration not stated),-4,2,-66,-5,-68,-6
COc1ccc(-c2nn(-c3ccccc3)cc2C(=O)N2CCOCC2)cc1,5,-17,3,8,11,-30
Cc1ccc(-c2nnc(NCc3nc4ccccc4[nH]3)c3ccccc23)cc1S(=O)(=O)N1CCOCC1,30,-16,-9,-15,65*,0
Cc1ccc(S(=O)(=O)Nc2ccc(O)c(Sc3ncn[nH]3)c2)cc1,4,9,17,-2,-5,-3
Cc1cccc(N=C2NC(=O)S/C2=C\c2ccco2)c1,3,-10,-23,-14,3,35
CCc1ccccc1NC(=O)CNC(=O)CCNC(=O)Nc1ccccc1,-3,-7,6,-4,15,-22
N=C(N)SCc1cn(-c2ccccc2)nc1-c1ccc(Br)cc1,59,16,-23,-5,108*,?
CC1(C)C[C@H](O)[C@]2(CO)[C@H](O)C[C@]3(C)C(=CCC4[C@@]5(C)CC[C@H](O)C(C)(C)C5CC[C@]43C)[C@@H]2C1 (some centres not stated),11,69*,12,-65*,95*,35
COc1ccc2[nH]c(-c3cccc(F)c3)cc(=O)c2c1,19,56*,-127,-10,-249,-20
C#CCN(C[C@@H]1[C@@H](OC(=O)NCc2ccccc2F)[C@@H](OC(=O)NCc2ccccc2F)CN(C(=O)OC(C)C)N1C(=O)OC(C)C)S(=O)(=O)c1ccc(C)cc1,.,32,-7,6,3,22
CC(C)(C)c1ccc(CN2C3=NCCCN3c3ccccc32)cc1,48,25,17,-28,20,88*
CCN1CCN(C(=O)C(=O)c2cn(CC(=O)N(CC)CC)c3ccccc23)CC1,1,6,5,-7,63*,3
O=C1C(C2=NC(c3ccccn3)C3C(=O)N(c4ccc(Cl)cc4Cl)C(=O)C23)=C(O)c2ccccc21 (configuration not stated),90*,53*,16,-39,51*,13
O=C(Nc1ccc(O)cc1)c1cc2ccccc2c(=O)s1,-101,41,-275,9,-350,-45
SMILES,MITF TRPM1 inh,CF NFkB inh,HIF-2a block,KKLEB cytotox,Peg3 promoter,Shn3 inh set2
Cc1[nH]c2ccccc2c1C(=O)CCl,?,64*,19,-4,93*,28
COc1cc(NC(=O)CSc2nc(C3CC3)nc3ccccc23)cc(OC)c1,18,42,16,-32,99*,0
O=C1CCCN1C(=O)CSc1ccc2ccccc2n1,4,-11,-7,4,-12,3
CN(C)c1ccc(C2/C(=C(/O)c3ccc(Br)cc3)C(=O)C(=O)N2C)cc1 (configuration not stated),9,-5,49*,1,16,25
CN(C)/C=C1\C(=O)ON=C1c1ccccc1,0,10,14,8,15,3
NC(=Nc1nc(-c2ccccn2)cc2ccccc12)c1ccccn1,65*,20,-29,-22,49,88*
O=S(=O)(Nc1ccc(Br)cc1)c1cccc(NS(=O)(=O)c2cccs2)c1,2,-7,-4,10,20,-8
COc1ccc2oc(C(=O)Nc3ccc(S(=O)(=O)N(C)C4CCN(C)CC4)cc3)c(C)c2c1,85*,1,-10,-7,75*,60
COC(=O)CSc1ccccc1C(=O)OC,11,-2,0,7,-1,-22
CCn1c(=O)c(C(=O)Nc2nc3ccccc3[nH]2)c(O)c2ccccc21,19,89*,32,-90*,22,82
Oc1ccc(N=Nc2cccc(Cl)c2)cc1C=Nc1ccc(N2CCOCC2)cc1,8,68*,-11,-10,-19,18
O=C(Nc1nc(-c2ccccn2)cs1)c1ccc(-c2ccccc2F)o1,-12,-26,-88,-10,68*,19
